Screening results as filed in PubChem BioAssay.
Avidin fluor – avidin bead compound fluorescence profile | AID 1775 | 0.38% of 220,000 active | Avidin beads, compound fluorescence 488/530 nm, flow cytometry; hits give high values | fluorescence (KMESF) at 10 µM; in the data active = fluorescence above about 47
RGS4-Gao reg – modulates binding of RGS4 to human Galphao; Multiplexed bead flow cytometry; actives lie on both sides; binding response (% of control), % at 10 µM; 0.33% of 220,000 active; AID 1415; in the data active = binding response below about 49% or above about 150%; inactive = in between;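 also: fluorescent Galphao activated with aluminum fluoride binding bead-coupled RGS4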
Target sequence (P09471 whole entry, looked up): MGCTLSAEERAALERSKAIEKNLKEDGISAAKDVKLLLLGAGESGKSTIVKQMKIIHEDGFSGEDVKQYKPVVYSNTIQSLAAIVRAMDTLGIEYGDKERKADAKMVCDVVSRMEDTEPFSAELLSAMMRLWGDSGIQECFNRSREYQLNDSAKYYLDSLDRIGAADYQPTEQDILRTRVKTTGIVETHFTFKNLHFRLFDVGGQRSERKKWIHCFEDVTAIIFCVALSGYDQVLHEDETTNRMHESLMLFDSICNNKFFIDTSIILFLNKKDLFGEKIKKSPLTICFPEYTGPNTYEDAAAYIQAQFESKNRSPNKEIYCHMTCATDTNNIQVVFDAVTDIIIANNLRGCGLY
RGS8-Gao reg – modulates binding of RGS8 to human Galphao | P09471 | response (percent of control binding), % at 10 µM | multiplexed bead flow cytometry; actives lie on both sides | 0.34% of 220,000 active; in the data active = response below about 60% or above about 140%; inactive = in between;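 also: Galphao activated as the GDP aluminium fluoride complex binding bead-coupled RGS8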
RGS7-Gao reg – regulators of human RGS7-Galphao interaction | P09471 | Multiplexed bead flow cytometry, RGS7-Galphao binding; actives lie on both sides | binding response (% of control), % at 10 µM | 0.35% of 220,000 active | AID 1439; in the data active = binding response below about 49% or above about 150%; inconclusive = no clear call, values can overlap the other calls; inactive = in between;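 also: fluorescent Galphao held in activated GDP-AlF4 state binding bead-coupled RGS7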
RGS16-Gao HTS – RGS16-Galphao interaction regulator (human) | AID 1441 | binding response (% of control), % at 10 µM | 0.38% of 220,000 active | bead-based flow cytometry RGS16-Galphao binding, fluorescence; actives lie on both sides;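 also: Galphao activated by GDP with aluminum fluoride before binding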
Target sequence (O15492 whole entry, looked up): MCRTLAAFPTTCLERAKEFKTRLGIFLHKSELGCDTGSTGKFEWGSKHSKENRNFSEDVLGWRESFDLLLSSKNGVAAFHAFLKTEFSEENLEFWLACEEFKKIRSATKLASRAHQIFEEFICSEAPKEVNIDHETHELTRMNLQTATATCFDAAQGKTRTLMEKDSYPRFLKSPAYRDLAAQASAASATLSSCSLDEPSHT
Target sequence (P09471 whole entry, looked up): as the sequence (P09471 whole entry, looked up) above
GSH fluor – compound fluoresces at 488/530 nm on GSH beads; GSH beads flow cytometry, compound fluorescence 488/530 nm; hits give high values; fluorescence (KMESF) at 10 µM; 0.25% of 190,000 active; in the data active = fluorescence above about 89;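 also: glutathione beads carrying GST-tagged Bcl family fusion proteins plus one bare bead set; values are compound well signal with DMSO vehicle wells as background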
RGS-Gao – modulates binding between human RGS4 and Galphao; shares compounds with RGS16-Gao HTS; multiplexed bead flow cytometry, RGS–Galpha-o binding; RGS4–Galpha-o binding response, % at 10 µM; 99% of 1,600 active; AID 1504;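 also: fluorescently labeled Galpha-o bound to GDP with aluminium fluoride binding biotinylated RGS beads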
Avidin counter – biotin-avidin bead binding disruption counter-screen. streptavidin beads, fluorescein-biotin binding, flow cytometry. AID 1783. inhibition, % at 10 µM. 1,700 tested, under 10 active. shares compounds with RGS16-Gao HTS;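 active = inhibition above 50%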;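 also: median green fluorescence of gated singlet beads compared with DMSO control wells; 0% = DMSO wells and 100% = complete loss of bead fluorescence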
RGS8-Gao confirm – confirmation of regulators of human RGS8-Galphao interaction. shares compounds with RGS16-Gao HTS. bead-based flow cytometry RGS8-Galphao binding, fluorescence; actives lie on both sides. binding response (% of control), % at 10 µM. 3% of 1,700 active. AID 1836; in the data active = binding response below about 72% or above about 130%; inactive = in between;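 also: Galphao activated as GDP AlF4 complex before binding bead RGS8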
RGS7-Gao confirm – RGS7-Galphao interaction regulation, single point confirmation; shares compounds with RGS16-Gao HTS; 7.8% of 1,700 active; bead-based flow cytometry RGS7-Galphao binding; actives lie on both sides; response (percent of control binding), % at 10 µM; AID 1837; in the data active = response below about 75% or above about 130%; inactive = in between;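 also: fluorescent Galphao activated with GDP and aluminum fluoride binding bead-coupled RGS7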
RGS16-Gao single – RGS16-Galphao interaction regulation, single point confirmation | shares compounds with RGS16-Gao HTS | bead-based flow cytometry, RGS16-Galphao binding; actives lie on both sides | 4% of 1,700 active | response (% of control binding), % at 10 µM; in the data active = response below about 74% or above about 130%; inactive = in between;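 also: Galphao activated as the GDP aluminium fluoride complex binding bead-coupled RGS16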
RGS4-Gao single – confirmation of regulators of human RGS4-Galphao interaction. shares compounds with RGS16-Gao HTS. RGS4-Galphao binding, multiplexed bead flow cytometry; actives lie on both sides. binding response (% of control), % at 10 µM. 4% of 1,700 active; in the data active = binding response below about 74% or above about 130%; inactive = in between
RGS19-Gao single – RGS19-Galphao interaction regulation, single point confirmation; response (percent of control binding), % at 10 µM; bead-based flow cytometry RGS19-Galphao binding; actives lie on both sides; AID 1841; 5% of 1,700 active; shares compounds with RGS16-Gao HTS; in the data active = response below about 50% or above about 160%; inactive = in between;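 also: 100% = no compound control and 0% = blank background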
Starred values were filed as active, the others as inactive; ? = inconclusive; . = no result shown; [ ] = remark or other dose. Hits are enriched below; roughly 1.2% of the tested compounds scored in any of these assays. Unless noted, no rule for the calls is given here.

SMILES	Avidin fluor	RGS4-Gao reg	RGS8-Gao reg	RGS7-Gao reg	RGS16-Gao HTS	GSH fluor	Avidin counter	RGS8-Gao confirm	RGS7-Gao confirm	RGS16-Gao single	RGS4-Gao single	RGS19-Gao single	others
O=C1C(=O)N(Cc2ccccc2)C(=O)N1CCOc1ccccc1	7	56	58*	52	49	19	0	103	102	104	105	91	RGS-Gao=56*
O=C(NC1CCCCCCC1)C1CCN(S(=O)(=O)N2CCCC2)CC1	6	58	59*	52	55	25	-1	97	93	96	97	83	RGS-Gao=58*
CCCOC(=S)NC(=O)c1sc2ccccc2c1Cl	.	.	.	.	.	17	0	103	105	103	105	99
CC1=NN(C(=O)CSCc2ccccc2)C(O)(c2ccc(F)cc2)C1 (stereo not given)	9	100	100	?	99	15	.	.	.	.	.	.
CN(C)C(=O)NC(Nc1ccc(Cl)cc1Cl)C(Cl)(Cl)Cl (stereo not given)	7	71	56*	67	17*	18	2	95	89	89	89	92	RGS-Gao=71*
CCCOCC(O)CC(Cc1ccccc1)C(=O)NN (stereo not given)	6	100	102	?	99	.	.	.	.	.	.	.
O=c1[nH]c2ccccc2nc1/C=C/c1ccc(Cl)cc1	.	.	.	.	.	10	0	101	99	101	102	102
COc1ccc2c(CC(=O)OCC(=O)c3ccccc3OC)coc2c1	9	99	102	99	99	12	.	.	.	.	.	.
CN(C)S(=O)(=O)N1CCN(c2ccc([N+](=O)[O-])c(N3CCCCC3)c2)CC1	2	102	100	98	100	16	.	.	.	.	.	.
O=C(CSc1nc2ccc([N+](=O)[O-])cc2s1)c1ccc2ccccc2c1	0	3.0*	31*	?	5.0*	.	1	101	106	104	105	109
CCOC(=O)C1=NN(c2cccc(C)c2)C2(S1)SC(C(C)=O)=C(C)N2c1ccccc1 (stereo not given)	.	.	.	.	.	50	1	106	83	106	92	55
CCCCn1nc2cc(C(=O)NCCc3cccs3)ccc2c1OCC	7	100	101	101	98	54	.	.	.	.	.	.
Cc1cc(N)ccc1-n1c(C)ccc1C	28	101	98	98	98	10	.	.	.	.	.	.
O=C(NNC1=Nc2cccc3cccc1c23)c1ccc(Br)cc1	6	98	100	113	102	10	.	.	.	.	.	.
CCOC(=O)c1cc(-c2cccs2)nc2c1c(C)nn2-c1ccccn1	8	105	114	105	158	11	.	.	.	.	.	.
CCOC(=O)c1ccc(NC2OC(=O)c3ccccc32)cc1 (stereo not given)	.	.	.	.	.	17	2	104	109	106	103	107
Cc1cc(C)c2[nH]c(O)c(N=NC3=NC(=O)CS3)c2c1	124*	283*[activator]	116	?	270*[activator]	.	0	100	95	100	97	120
Cc1cccc(CN(C)CCc2ccccn2)c1	33	99	102	105	100	15	.	.	.	.	.	.
CC(C)N1CCc2c(sc(NC(=O)c3ccc(S(=O)(=O)N4CCc5ccccc54)cc3)c2C(N)=O)C1	5	147	137	153*[activator]	137	19	.	.	.	.	.	.	RGS-Gao=147*
CNC(=O)c1nnsc1S(=O)(=O)c1ccc(Cl)cc1	18	95	92	96	100	10	.	.	.	.	.	.
O=C(CN1CCN(c2ncc(C(F)(F)F)cc2Cl)CC1)NC(=O)NCc1ccccc1	21	102	102	103	107	11	.	.	.	.	.	.
Cc1cccc(Nc2cc(C)c3c(O)cccc3n2)c1C	5	96	106	98	120	13	.	.	.	.	.	.
CC(=O)c1c(COC(=O)c2ccccc2Cl)nc2ccccc2[n+]1[O-]	8	98	99	?	96	.	.	.	.	.	.	.
CCN(CC)S(=O)(=O)c1ccc(O)c(C(=O)OCC(=O)N2c3ccccc3CC2C)c1 (stereo not given)	9	106	104	?	103	.	.	.	.	.	.	.
CCN(CC)CCCN(C(=O)Cn1nnc(-c2ccc(OC)c(OC)c2)n1)C(C(=O)NC(C)(C)C)c1ccc(F)cc1 (stereo not given)	11	102	101	98	107	14	.	.	.	.	.	.
SMILES	Avidin fluor	RGS4-Gao reg	RGS8-Gao reg	RGS7-Gao reg	RGS16-Gao HTS	GSH fluor	Avidin counter	RGS8-Gao confirm	RGS7-Gao confirm	RGS16-Gao single	RGS4-Gao single	RGS19-Gao single	others
Cc1ccc(NC(=S)N2CCN(C)CC2)c(C)c1	10	107	115	105	186*[activator]	13	1	102	105	103	103	121	RGS-Gao=107*
O=C1c2ccccc2C(=O)N1CC(O)CNc1ccc(Br)cc1 (stereo not given)	15	99	100	102	100	10	.	.	.	.	.	.
COCCn1c(NCc2ccco2)nc2c1c(=O)[nH]c(=O)n2C	10	104	111	101	142	16	.	.	.	.	.	.
CC(C)CSc1ccc(S(=O)(=O)NCC(=O)O)cc1[N+](=O)[O-]	169*	125	97	278*[activator]	96	21	0	97	98	97	97	97	RGS-Gao=125*
CN(C)CCNC(=O)c1ccc2c(c1)N(Cc1ccc(F)cc1)CCS2	0	44*	60*	62	7	23	1	101	96	98	101	86
Cc1ccc(C2=C(CC(=O)O)C(=O)CC2)cc1	6	92	76	91	22*	7	0	103	104	101	101	147	RGS-Gao=92*
O=C(Cn1nnc2ccccc21)N1CCCCC1	12	105	108	106	128	13	.	.	.	.	.	.
COc1ccc(-c2nnc(SCC(=O)Nc3cc(F)ccc3C)o2)cc1	116*	120	100	185*[activator]	110	22	.	.	.	.	.	.	RGS-Gao=120*
O=c1cc(C(F)(F)C(F)F)oc2ccccc12	.	.	.	.	.	39	1	97	96	97	98	107
